Screening results from PubChem BioAssay.
Only some compounds are listed: those with a hit (about 12% of all), similar ones and a draw of the others.
HP1b chromo inh = HTS for Inhibitors of HP1-beta Chromodomain Interactions with Methylated Histone Tails; AlphaScreen HP1-beta / biotin-H3K9me3 peptide binding; Potency, µM (top dose mostly 114 µM), for the others: at the top dose activity change, negative = inhibition, most hits filed as inhibitors; 390,000 compounds, 0.56% hits; also: nearly all actives have a fitted effect of over 70% in size
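Compound inhibition of the preformed complex between 50 nM HP1-beta and 50 nM biotinylated H3K9me3 peptide was read by AlphaScreen. Buffer was PBS pH 7.4 with 0.01% Tween-20. Incubations ran 30 min at room temperature, with 10 ug/mL donor/acceptor beads.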
JMJD2A Tudor = qHTS Assay for Inhibitors of JMJD2A-Tudor Domain; Lysine-specific demethylase 4A (Homo sapiens), O75164; AlphaScreen JMJD2A-Tudor / H3K4me3 peptide binding; Potency, µM (top dose mostly 114 µM), for the others: at the highest dose activity change, negative = inhibition, usual class: inhibitors; 390,000 compounds, 4.4% hits; AID 504339, 2011; also: % is scaled to controls: 0 for no effect and ±100 for the full control effect; nearly all actives have a fitted effect of over 50% in size
Sfp PPTase inh = qHTS Assay for Inhibitors of Bacillus subtilis Sfp phosphopantetheinyl transferase (PPTase); Biochemical Sfp PPTase activity, qHTS; Potency, µM, for the others: largest response in the series, negative = inhibition, actives largely listed as inhibitors; 310,000 compounds, 3.5% hits; 4'-phosphopantetheinyl transferase ffp (Bacillus subtilis), Q9F4F7;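 also: the enzyme is Sfp with the accession as filed and its product quenches rhodamine fluorescence; 0% = enzyme reaction without inhibitor and -100% = no enzyme wells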
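Compounds were incubated with enzyme (final 15 nM) for 15 min at room temperature before substrate addition started the reaction. Fluorescence at 525 nm excitation, 598 nm emission was recorded immediately and after 30 minutes.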
L3MBTL1 block = qHTS Assay for the Inhibitors of L3MBTL1; Lethal(3)malignant brain tumor-like protein 1 (Homo sapiens), Q9Y468; AlphaScreen L3MBTL1–H3K9me1 peptide binding; Potency, µM (doses to about 57.1 µM), without a hit: at the highest dose activity, negative = inhibition, usual class: inhibitors; 230,000 compounds, 0.66% hits; AID 485360, 2010; also: % is scaled to controls: 0 for no effect and ±100 for the full control effect; nearly all actives have a fitted effect of over 60% in size
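Read-out is AlphaScreen signal from streptavidin donor and nickel chelate acceptor beads (10 ug/mL final each) bridging L3MBTL1 (50 nM) and biotinylated K9-monomethylated H3(1-15) peptide (75 nM), after 30 min compound exposure at room temperature.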
G9a block = qHTS Assay for Inhibitors of Histone Lysine Methyltransferase G9a. Histone-lysine N-methyltransferase EHMT2 (Homo sapiens), Q96KQ7. 350,000 compounds, 8.8% hits. G9a H3K9 monomethylation, AlphaScreen, 2 h. Potency, µM (doses to about 102 µM), for inactives: at the highest dose activity, negative = inhibition, actives largely listed as inhibitors; also: % is scaled to controls: 0 for no effect and ±100 for the full control effect; nearly all actives have a fitted effect of over 75% in size
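Signal arises when biotinylated H3K9 peptide, once monomethylated, bridges streptavidin donor and antibody-captured acceptor beads. Enzyme at 20 nM was preincubated 15 min with test compounds; peptide 500 nM and SAM 20 uM then reacted for 2 h.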
BAZ2B inh = qHTS Assay for Inhibitors of BAZ2B; AlphaScreen BAZ2B-H3K14Ac peptide displacement; Bromodomain adjacent to zinc finger domain protein 2B (Homo sapiens), Q9UIF8; Potency, µM (doses to about 114 µM), without a hit: at the highest dose activity change, negative = inhibition, usual class: inhibitors; 360,000 compounds, 4.4% hits; also: % is scaled to controls: 0 for no effect and ±100 for the full control effect; nearly all actives have a fitted effect of over 60% in size
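Multi-concentration screen (max 110 uM) measuring displacement of acetylated histone H3 peptide from BAZ2B by AlphaScreen, using 50 nM protein, 50 nM peptide and 10 ug/mL streptavidin donor plus Ni-chelate acceptor beads.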
* marks the source's active call; other numbers are inactive results; ? = inconclusive; / = no result given; [ ] = dose if it differs, or a comment. Calls follow the shape of the dose curve; as a rule, active = well fitted curve in the direction sought with a large enough effect; inconclusive = small, poorly fitted or top-dose-only effect, or another doubt; inactive = no such curve, though single readings can be large; an effect the other way counts as inactive or inconclusive. Potency is read from the fitted curve at half-maximal effect.

SMILES	HP1b chromo inh	JMJD2A Tudor	Sfp PPTase inh	L3MBTL1 block	G9a block	BAZ2B inh
O=C(/C=C/c1ccccc1)NC(=O)c1ccccc1O	24%	?	12%	/	?	79µM*
Cc1c(N=C2SCC(=O)N2/N=C/c2ccccc2Cl)c(=O)n(-c2ccccc2)n1C	-7%	-19%	5%	/	?	-26%
O=C(Nc1nnc(S(=O)(=O)N2CCN(c3ccc(F)cc3)CC2)s1)c1ccccc1	34%	-3%	0%	/	?	-8%[57.1 µM]
COc1cccc(C(=O)C2CCCN(C/C=C/c3ccccc3OC)C2)c1 (centres undefined)	15%	?	7%	-23%	-43%	-33%
CC[C@@]1(C(=O)OC)N[C@H](CN(C)C(=O)c2ccc(F)cc2)[C@@H]2C(=O)N(C)C(=O)[C@@H]21	31%	-18%	/	?	/	/
COc1ccc(C(=O)CN2CCN(c3ccc(Cl)cc3)CC2)cc1OC	19%	-29%	79µM*	/	22µM*	-38%
Cc1ccc(OCC(=O)Nc2ccon2)c([N+](=O)[O-])c1	15%	-3%	22%	/	?	-11%
Cc1cc(C)nc(SCC(=O)Nc2ncc3c(n2)CC(C)(C)CC3=O)n1	27%	-10%	0%	-1%	?	13%
O=C(CSc1nc2c(sc3ccccc32)c(=O)n1CCCN1CCCC1)NCC1CCCO1 (centres undefined)	26%	3%	-19%	/	56µM*	-1%
COc1ccc(N2CCN(C(CNC(=O)C3CCCCC3)c3cccnc3)CC2)cc1 (centres undefined)	-7%	?	-1%	-4%	/	-10%
COc1ccc(NC(=O)CSc2nnc(-c3ccco3)n2C)cc1	22%	-17%	17%	/	7%[12.7 µM]	-15%
Cn1c(Cc2ccc(Cl)cc2)nnc1SCC(=O)NC1CC1	28%	-17%	6%	/	25%	2%
COc1ccc(-n2nc(C(=O)NCC(=O)NC3CCCCC3)c3ccccc3c2=O)cc1	7%	-4%	3%	/	12%	3%
O=C1NC(=S)SC1=Cc1cc(Br)ccc1O	?	20µM*	/	/	/	/
O=C(Nc1ccc(S(=O)(=O)Nc2ccccc2)cc1)N1CCCC1	17%[57 µM]	-19%	/	/	-3%[59 µM]	2%
CN1CCN(C(=O)/C(=C/c2ccc(F)cc2)c2ccsc2)CC1	61%	1%	1%	-2%	45µM*	-24%
CCOC(=O)C1Nc2ccc(OC(F)(F)F)cc2C2C=CCC12 (centres undefined)	?	25µM*	/	/	/	/
C[C@@H]1NC(=O)[C@H](CCC(N)=O)NC(=O)c2cc([N+](=O)[O-])cc(I)c2NCC[C@@H](C(N)=O)NC1=O	4%	-35%	2%	3%	11µM*	?
Cc1cccn2c(=O)c3cc(C(=O)NCCN4CCOCC4)c(=N)n(CCCN4CCOCC4)c3nc12	?	-28%	21%	/	50µM*	-25%
CC(=O)Nc1nnc(-c2ccc(Cl)s2)o1	20%	-28%	-18%	-13%	14µM*	-31%
COCC(=O)N1CCC[C@@]2(CCN(c3ccccc3)C2)C1	/	/	11%	/	-4%[12.7 µM]	/
Cc1cccc(NC(c2ccccc2F)c2ccc3ccc(C)nc3c2O)n1 (centres undefined)	19%	?	/	/	-7%[59 µM]	-9%
COc1cc(C2/C(=C(/O)c3ccc(OCC(C)C)cc3)C(=O)C(=O)N2CCN(C)C)ccc1O (centres undefined)	17%	-8%	-8%	-10%	25µM*	-9%
Nc1ccc(N2CCCC2)c(S(=O)(=O)Nc2cccc(C(F)(F)F)c2)c1	?	45µM*	/	-14%	/	/
COc1ccccc1CCNC(=O)c1ccc2nc[nH]c2c1	14%	-21%	9%	/	-1%	50µM*
